The results in this text go back to the supplement of paper PMC3545927.

This test concerns the target furin, P09958. The test is described as follows: furin cleavage Z-score vs untreated control; higher = more cleavage, active = 3.5 or more, inactive = 1 or less, 8 variable residues between constant flanks. Put shortly: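 Furin cleavage was scored on 8-mer peptides joined to a cDNA oligonucleotide and bound to magnetic beads at the N-terminus. Digestion with purified furin (1:10 enzyme:substrate, 0.01 ml, 50 mM HEPES pH 7.5, CaCl2, NaCl) lasted 7.5, 15 or 30 min. Freed DNA was tagged with adapters by PCR, sequenced and counted; the cleavage Z-score is the lowess-adjusted log count versus furin-free reactions, scaled by median absolute deviation.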

The list shows a part of the results. How many sequences the whole screen found active is unknown.

Chain of furin, P09958 (P09958 whole entry): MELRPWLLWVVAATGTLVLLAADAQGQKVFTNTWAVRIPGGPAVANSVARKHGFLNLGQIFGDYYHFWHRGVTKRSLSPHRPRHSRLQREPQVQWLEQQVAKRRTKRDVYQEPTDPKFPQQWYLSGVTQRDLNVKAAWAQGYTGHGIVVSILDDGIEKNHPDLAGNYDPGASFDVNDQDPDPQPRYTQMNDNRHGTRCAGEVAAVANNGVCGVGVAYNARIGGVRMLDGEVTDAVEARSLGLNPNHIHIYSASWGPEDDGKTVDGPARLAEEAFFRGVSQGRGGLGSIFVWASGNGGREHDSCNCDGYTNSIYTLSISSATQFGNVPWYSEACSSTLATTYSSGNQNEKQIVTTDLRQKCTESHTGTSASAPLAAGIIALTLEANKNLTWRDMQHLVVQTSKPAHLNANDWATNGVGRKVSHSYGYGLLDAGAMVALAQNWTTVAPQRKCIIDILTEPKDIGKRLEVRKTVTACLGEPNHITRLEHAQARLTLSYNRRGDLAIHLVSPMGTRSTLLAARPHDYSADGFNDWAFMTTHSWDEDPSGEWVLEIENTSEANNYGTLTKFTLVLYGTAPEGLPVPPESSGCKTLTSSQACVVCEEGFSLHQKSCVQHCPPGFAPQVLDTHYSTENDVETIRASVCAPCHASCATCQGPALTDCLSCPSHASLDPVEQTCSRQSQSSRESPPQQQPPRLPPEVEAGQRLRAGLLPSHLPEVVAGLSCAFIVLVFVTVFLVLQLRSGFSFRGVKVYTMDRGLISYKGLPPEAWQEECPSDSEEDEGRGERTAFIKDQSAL

B1: HC981 (peptide)
chain: CAVTKYIMTCAGNASASA
Turning to B1, the “furin cleavage Z-score” value (7.5 min) was -0.549 (inactive), the “furin cleavage Z-score” value (15 min) was -0.794 (inactive) and the “furin cleavage Z-score” value (30 min) was 0.2 (inactive).

B2: HC2375 (peptide)
chain: CAEVPCHHPSAGNASASA
As for B2, the “furin cleavage Z-score” value reads like this: (7.5 min) 0.748 (inactive); (15 min) 1.23; (30 min) 0.223 (inactive).

B3: HC1198 (peptide)
chain: CAAPNYTFALAGNASASA
Turning to B3, the “furin cleavage Z-score” value is, setting by setting: (7.5 min) -1.92 (inactive); (15 min) -0.299 (inactive); (30 min) -0.368 (inactive).

B4: HC1546 (peptide)
chain: CAGDPPQPEYAGNASASA
Consider B4, for which the “furin cleavage Z-score” value is -0.406 (inactive) (7.5 min), -0.628 (inactive) (15 min) and 0.347 (inactive) (30 min).

B5: FS-3123 (peptide)
chain: CARVRRAIPRAGNASASA
Consider B5, for which the “furin cleavage Z-score” value is 5.13 (active) (7.5 min), 4.64 (active) (15 min) and 6.32 (active) (30 min).

B6: FS-2106 (peptide)
chain: CARVRRAGQGAGNASASA
Regarding B6, the “furin cleavage Z-score” value is, setting by setting: (7.5 min) 3.76 (active); (15 min) 5.43 (active); (30 min) 4.94 (active).

B7: FS-2621 (peptide)
chain: CARVRRAATPAGNASASA
On to B7, for which the “furin cleavage Z-score” value by setting is: (7.5 min) 11.8 (active); (15 min) 12.6 (active); (30 min) 10.3 (active).

B8: FS-2842 (peptide)
chain: CARVRKDGGGAGNASASA
As for B8, the “furin cleavage Z-score” value runs as follows: (7.5 min) -0.741 (inactive); (15 min) 1.03; (30 min) -1.03 (inactive).

B9: FS-2319 (peptide)
chain: CARVRRQIHAAGNASASA
On to B9, for which the “furin cleavage Z-score” value by setting is: (7.5 min) 8.32 (active); (15 min) 8.68 (active); (30 min) 7.57 (active).

B10: FS-2245 (peptide)
chain: CARVRRLFCRAGNASASA
B10: the “furin cleavage Z-score” value was 0.941 (inactive) (7.5 min), 1.51 (15 min) and 0.361 (inactive) (30 min).

B11: HC1652 (peptide)
chain: CASVSHARPRAGNASASA
Turning to B11, the “furin cleavage Z-score” value is 0.173 (inactive) (7.5 min), -1.3 (inactive) (15 min) and -0.282 (inactive) (30 min).

B12: HC279 (peptide)
chain: CARCWVAMTPAGNASASA
As for B12, the “furin cleavage Z-score” value (7.5 min) is -1.59 (inactive), the “furin cleavage Z-score” value (15 min) was found to be 1.01 and the “furin cleavage Z-score” value (30 min) is -0.0231 (inactive).

B13: HC6 (peptide)
chain: CAMEEFSQHLAGNASASA
Take B13: the “furin cleavage Z-score” value runs as follows: (7.5 min) -0.132 (inactive); (15 min) -1.04 (inactive); (30 min) -0.188 (inactive).

B14: CS9 (peptide)
chain: CAADTVDGAGAGNASASA
Turning to B14, the “furin cleavage Z-score” value (7.5 min) is 0.142 (inactive), the “furin cleavage Z-score” value (15 min) is -1.09 (inactive) and the “furin cleavage Z-score” value (30 min) is -0.572 (inactive).

B15: HC1671 (peptide)
chain: CADEECSQHLAGNASASA
Turning to B15, the “furin cleavage Z-score” value reads like this: (7.5 min) 0.117 (inactive); (15 min) 0.56 (inactive); (30 min) -0.0902 (inactive).

B16: HC2163 (peptide)
chain: CAEAVTSTWVAGNASASA
As to B16, the “furin cleavage Z-score” value was 1.01 (7.5 min), -0.993 (inactive) (15 min) and -0.235 (inactive) (30 min).

B17: HC1829 (peptide)
chain: CAYTPCSGSWAGNASASA
With B17, the “furin cleavage Z-score” value (7.5 min) was -0.863 (inactive), the “furin cleavage Z-score” value (15 min) was -0.615 (inactive) and the “furin cleavage Z-score” value (30 min) is -0.179 (inactive).

B18: HC2195 (peptide)
chain: CAEVHTSTWVAGNASASA
In the case of B18, the “furin cleavage Z-score” value reads like this: (7.5 min) 0.614 (inactive); (15 min) -0.225 (inactive); (30 min) 1.53.

B19: FS-2388 (peptide)
chain: CARVRRSTAEAGNASASA
Consider B19, for which the “furin cleavage Z-score” value is, setting by setting: (7.5 min) 12.5 (active); (15 min) 12.2 (active); (30 min) 8.54 (active).

B20: FS-1877 (peptide)
chain: CAAGRRSEAEAGNASASA
Take B20: the “furin cleavage Z-score” value was -2 (inactive) (7.5 min), -1.75 (inactive) (15 min) and -0.59 (inactive) (30 min).

B21: HC1249 (peptide)
chain: CADPSHITAEAGNASASA
For B21, the “furin cleavage Z-score” value is, setting by setting: (7.5 min) -0.448 (inactive); (15 min) -0.687 (inactive); (30 min) -1.36 (inactive).

B22: FS-1700 (peptide)
chain: CARFKKFATEAGNASASA
For the sequence B22, the “furin cleavage Z-score” value is, setting by setting: (7.5 min) 0.401 (inactive); (15 min) 0.983 (inactive); (30 min) -0.463 (inactive).

B23: FS-2057 (peptide)
chain: CARPPRPAQGAGNASASA
On to B23, for which the “furin cleavage Z-score” value reads like this: (7.5 min) -0.496 (inactive); (15 min) -0.739 (inactive); (30 min) -0.973 (inactive).

B24: FS-3016 (peptide)
chain: CARPDRSSQGAGNASASA
As to B24, the “furin cleavage Z-score” value was -1.72 (inactive) (7.5 min), -1.8 (inactive) (15 min) and -1.46 (inactive) (30 min).

B25: FS-1853 (peptide)
chain: CARFKRWKAEAGNASASA
B25: the “furin cleavage Z-score” value (7.5 min) was found to be 3.27, the “furin cleavage Z-score” value (15 min) was 4.72 (active) and the “furin cleavage Z-score” value (30 min) was 6.24 (active).

B26: FS-3125 (peptide)
chain: CARVRREDTPAGNASASA
With B26, the “furin cleavage Z-score” value reads like this: (7.5 min) 7.61 (active); (15 min) 7.5 (active); (30 min) 6.22 (active).

B27: HC1093 (peptide)
chain: CAAFKIMSGEAGNASASA
B27: the “furin cleavage Z-score” value (7.5 min) was -0.371 (inactive), the “furin cleavage Z-score” value (15 min) was -0.656 (inactive) and the “furin cleavage Z-score” value (30 min) is -1.3 (inactive).

B28: FS-3130 (peptide)
chain: CARWGRSAQGAGNASASA
For B28, the “furin cleavage Z-score” value is 4.05 (active) (7.5 min), 4 (active) (15 min) and 4.18 (active) (30 min).

B29: HC1646 (peptide)
chain: CAFTAGYSGGAGNASASA
As to B29, the “furin cleavage Z-score” value is, setting by setting: (7.5 min) -0.828 (inactive); (15 min) -0.656 (inactive); (30 min) -0.88 (inactive).

B30: HC2337 (peptide)
chain: CAESPCHRPSAGNASASA
B30: the “furin cleavage Z-score” value (7.5 min) is 1.16, the “furin cleavage Z-score” value (15 min) is 0.888 (inactive) and the “furin cleavage Z-score” value (30 min) is -0.202 (inactive).

B31: HC1929 (peptide)
chain: CATTPCSGSYAGNASASA
In the case of B31, the “furin cleavage Z-score” value reads like this: (7.5 min) -0.34 (inactive); (15 min) -0.574 (inactive); (30 min) 0.025 (inactive).

B32: HC2504 (peptide)
chain: CASTICSAHLAGNASASA
Turning to B32, the “furin cleavage Z-score” value (7.5 min) came out at 1.31, the “furin cleavage Z-score” value (15 min) was -0.501 (inactive) and the “furin cleavage Z-score” value (30 min) came to 1.12.

B33: HC552 (peptide)
chain: CAVPGAVYTFAGNASASA
For B33, the “furin cleavage Z-score” value reads like this: (7.5 min) -0.518 (inactive); (15 min) 0.509 (inactive); (30 min) -0.772 (inactive).

B34: FS-2105 (peptide)
chain: CARVRRAAQGAGNASASA
B34: the “furin cleavage Z-score” value (7.5 min) is 8.98 (active), the “furin cleavage Z-score” value (15 min) was 8.61 (active) and the “furin cleavage Z-score” value (30 min) was 7.68 (active).

B35: FS-2325 (peptide)
chain: CARALRSLDLAGNASASA
Consider B35, for which the “furin cleavage Z-score” value by setting is: (7.5 min) 3.52 (active); (15 min) 2.8; (30 min) 4.65 (active).

B36: FS-2535 (peptide)
chain: CARVRRAAQAAGNASASA
With B36, the “furin cleavage Z-score” value by setting is: (7.5 min) 8.23 (active); (15 min) 7.6 (active); (30 min) 6.83 (active).

B37: FS-1944 (peptide)
chain: CARALRSSGTAGNASASA
In the case of B37, the “furin cleavage Z-score” value was -0.0204 (inactive) (7.5 min), -0.353 (inactive) (15 min) and 0.495 (inactive) (30 min).

B38: FS-1796 (peptide)
chain: CARTDRSSDRAGNASASA
Consider B38, for which the “furin cleavage Z-score” value reads like this: (7.5 min) -0.725 (inactive); (15 min) -1.9 (inactive); (30 min) -1.59 (inactive).

B39: FS-3174 (peptide)
chain: CARVRRQLDRAGNASASA
On to B39, for which the “furin cleavage Z-score” value is, setting by setting: (7.5 min) 10.3 (active); (15 min) 12.6 (active); (30 min) 9.92 (active).

B40: FS-3076 (peptide)
chain: CARSCRAAQAAGNASASA
On to B40, for which the “furin cleavage Z-score” value is, setting by setting: (7.5 min) 0.547 (inactive); (15 min) 1.19; (30 min) 1.76.

B41: FS-2641 (peptide)
chain: CARALRSVSRAGNASASA
Consider B41, for which the “furin cleavage Z-score” value reads like this: (7.5 min) -0.658 (inactive); (15 min) -0.337 (inactive); (30 min) 0.074 (inactive).

B42: HC781 (peptide)
chain: CAPAAYAAQGAGNASASA
As to B42, the “furin cleavage Z-score” value was 0.244 (inactive) (7.5 min), 1.54 (15 min) and 0.00948 (inactive) (30 min).

B43: HC1914 (peptide)
chain: CATTPCSGKWAGNASASA
Take B43: the “furin cleavage Z-score” value is, setting by setting: (7.5 min) -1.59 (inactive); (15 min) 1.19; (30 min) -1.38 (inactive).
